# Test results: the supplement of paper PMC10849652
# Of roughly 7,900 targets only a part is listed; those with a hit were picked by preference. About 0.6% of all pairs of compound and target were hits. A number with no mark means an inactive call.
# What was measured:
# Assay in all cases: log2 fold change, soluble protein after heating vs DMSO (PISA); higher = thermal stabilisation; K562 cells, 10 uM, 30 min; active = over 0.2 and 3.5 SD of the protein, either way, in both replicates (recomputed)
# [1] = compound: NC(=O)Nc1cc(-c2cccc(F)c2)sc1C(=O)N[C@H]1CCCNC1
# Summary of the method: (§1)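 K562 cells (2×10^6 cells/mL) were treated with 10 μM compound for 30 min, and aliquots were heated for 3 min over 48°C-58°C. Pooled aliquots were extracted in PBS with 0.5% NP-40 at 4°C, and the supernatant after 21,000xg for 90 min was measured by TMTpro 16plex LC-MS/MS with channel sums equalised. Reported thermal stability, relative to control samples and from duplicates, is a log2 fold change.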
# [2] = compound: NC(=O)c1cnc(N[C@@H]2CCCC[C@@H]2N)nc1Nc1cccc(-n2nccn2)c1
# Summary of the method: as §1
# [3] = compound: NC1(c2ccc(-c3nc4ccn5c(=O)[nH]nc5c4cc3-c3ccccc3)cc2)CCC1
# Summary of the method: as §1
# [4] = compound: NCC(=O)Nc1ccc(-n2nc(C(F)(F)F)cc2-c2ccc3c(ccc4ccccc43)c2)cc1
# Summary of the method: as §1
# entinostat = compound: Nc1ccccc1NC(=O)c1ccc(CNC(=O)OCc2cccnc2)cc1 [entinostat]
# Summary of the method: as §1
# vorinostat = compound: O=C(CCCCCCC(=O)Nc1ccccc1)NO [vorinostat]
# Summary of the method: as §1
# citarinostat = compound: O=C(CCCCCCNC(=O)c1cnc(N(c2ccccc2)c2ccccc2Cl)nc1)NO [citarinostat]
# Summary of the method: as §1
# silmitasertib = compound: O=C(O)c1ccc2c(c1)nc(Nc1cccc(Cl)c1)c1ccncc12 [silmitasertib]
# Summary of the method: as §1
# [5] = compound: O=C1NC(=O)C(c2cnc3ccccn23)=C1c1cn2c3c(cc(F)cc13)CN(C(=O)N1CCCCC1)CC2
# Summary of the method: as §1
# [6] = compound: c1cc(OCCN2CCCCC2)cc(-c2n[nH]c3ccc(-c4nnc[nH]4)cc23)c1
# Summary of the method: as §1
# entospletinib = compound: c1cn2cc(-c3ccc4cn[nH]c4c3)nc(Nc3ccc(N4CCOCC4)cc3)c2n1 [entospletinib]
# Summary of the method: as §1
# Sequence of UniProt P55196 (P55196 whole entry, looked up): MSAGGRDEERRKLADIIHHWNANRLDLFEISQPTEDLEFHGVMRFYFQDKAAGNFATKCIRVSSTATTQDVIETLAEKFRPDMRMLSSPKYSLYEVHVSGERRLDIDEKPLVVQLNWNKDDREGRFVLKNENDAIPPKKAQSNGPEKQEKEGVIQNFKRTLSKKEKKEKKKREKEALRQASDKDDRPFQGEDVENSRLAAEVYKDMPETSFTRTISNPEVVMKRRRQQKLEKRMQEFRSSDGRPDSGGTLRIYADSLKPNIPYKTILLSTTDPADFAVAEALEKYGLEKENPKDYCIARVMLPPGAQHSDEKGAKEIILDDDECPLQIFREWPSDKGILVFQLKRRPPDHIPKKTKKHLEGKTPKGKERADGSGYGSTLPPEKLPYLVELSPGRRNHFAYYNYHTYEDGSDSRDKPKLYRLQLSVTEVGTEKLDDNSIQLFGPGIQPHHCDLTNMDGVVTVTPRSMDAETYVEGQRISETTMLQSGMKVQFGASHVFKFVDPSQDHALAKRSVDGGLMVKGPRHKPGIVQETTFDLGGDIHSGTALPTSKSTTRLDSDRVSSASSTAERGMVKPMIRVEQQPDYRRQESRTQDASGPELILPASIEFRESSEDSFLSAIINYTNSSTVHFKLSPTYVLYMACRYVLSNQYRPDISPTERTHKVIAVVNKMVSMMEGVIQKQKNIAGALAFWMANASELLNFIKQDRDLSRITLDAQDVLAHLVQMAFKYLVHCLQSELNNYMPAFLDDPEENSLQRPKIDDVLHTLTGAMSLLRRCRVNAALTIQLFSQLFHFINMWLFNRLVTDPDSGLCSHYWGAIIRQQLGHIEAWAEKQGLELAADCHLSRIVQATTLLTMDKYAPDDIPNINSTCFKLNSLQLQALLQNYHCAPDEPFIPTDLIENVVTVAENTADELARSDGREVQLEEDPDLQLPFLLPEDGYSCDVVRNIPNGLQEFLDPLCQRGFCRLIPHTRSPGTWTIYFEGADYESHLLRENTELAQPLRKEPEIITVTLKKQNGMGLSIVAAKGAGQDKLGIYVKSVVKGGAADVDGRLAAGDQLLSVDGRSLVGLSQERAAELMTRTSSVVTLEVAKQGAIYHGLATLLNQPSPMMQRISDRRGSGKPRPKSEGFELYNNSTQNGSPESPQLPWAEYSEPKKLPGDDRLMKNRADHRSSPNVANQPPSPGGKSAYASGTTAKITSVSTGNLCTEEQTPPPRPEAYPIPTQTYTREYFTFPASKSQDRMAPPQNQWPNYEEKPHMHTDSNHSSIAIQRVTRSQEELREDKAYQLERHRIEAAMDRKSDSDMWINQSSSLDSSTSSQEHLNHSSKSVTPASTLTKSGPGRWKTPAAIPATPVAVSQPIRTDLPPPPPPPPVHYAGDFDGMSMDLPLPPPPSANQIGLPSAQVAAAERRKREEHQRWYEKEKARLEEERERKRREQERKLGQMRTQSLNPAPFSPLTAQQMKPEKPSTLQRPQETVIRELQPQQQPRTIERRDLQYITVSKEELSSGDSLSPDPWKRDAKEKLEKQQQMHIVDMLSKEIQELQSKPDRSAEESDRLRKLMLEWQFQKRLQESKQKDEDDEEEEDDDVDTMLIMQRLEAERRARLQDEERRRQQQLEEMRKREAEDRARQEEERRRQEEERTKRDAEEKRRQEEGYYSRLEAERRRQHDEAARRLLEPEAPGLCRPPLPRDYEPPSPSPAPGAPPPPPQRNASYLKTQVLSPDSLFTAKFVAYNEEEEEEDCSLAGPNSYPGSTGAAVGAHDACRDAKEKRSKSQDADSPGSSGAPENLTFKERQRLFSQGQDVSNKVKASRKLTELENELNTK
# Sequence of UniProt P35670 (P35670 whole entry, looked up): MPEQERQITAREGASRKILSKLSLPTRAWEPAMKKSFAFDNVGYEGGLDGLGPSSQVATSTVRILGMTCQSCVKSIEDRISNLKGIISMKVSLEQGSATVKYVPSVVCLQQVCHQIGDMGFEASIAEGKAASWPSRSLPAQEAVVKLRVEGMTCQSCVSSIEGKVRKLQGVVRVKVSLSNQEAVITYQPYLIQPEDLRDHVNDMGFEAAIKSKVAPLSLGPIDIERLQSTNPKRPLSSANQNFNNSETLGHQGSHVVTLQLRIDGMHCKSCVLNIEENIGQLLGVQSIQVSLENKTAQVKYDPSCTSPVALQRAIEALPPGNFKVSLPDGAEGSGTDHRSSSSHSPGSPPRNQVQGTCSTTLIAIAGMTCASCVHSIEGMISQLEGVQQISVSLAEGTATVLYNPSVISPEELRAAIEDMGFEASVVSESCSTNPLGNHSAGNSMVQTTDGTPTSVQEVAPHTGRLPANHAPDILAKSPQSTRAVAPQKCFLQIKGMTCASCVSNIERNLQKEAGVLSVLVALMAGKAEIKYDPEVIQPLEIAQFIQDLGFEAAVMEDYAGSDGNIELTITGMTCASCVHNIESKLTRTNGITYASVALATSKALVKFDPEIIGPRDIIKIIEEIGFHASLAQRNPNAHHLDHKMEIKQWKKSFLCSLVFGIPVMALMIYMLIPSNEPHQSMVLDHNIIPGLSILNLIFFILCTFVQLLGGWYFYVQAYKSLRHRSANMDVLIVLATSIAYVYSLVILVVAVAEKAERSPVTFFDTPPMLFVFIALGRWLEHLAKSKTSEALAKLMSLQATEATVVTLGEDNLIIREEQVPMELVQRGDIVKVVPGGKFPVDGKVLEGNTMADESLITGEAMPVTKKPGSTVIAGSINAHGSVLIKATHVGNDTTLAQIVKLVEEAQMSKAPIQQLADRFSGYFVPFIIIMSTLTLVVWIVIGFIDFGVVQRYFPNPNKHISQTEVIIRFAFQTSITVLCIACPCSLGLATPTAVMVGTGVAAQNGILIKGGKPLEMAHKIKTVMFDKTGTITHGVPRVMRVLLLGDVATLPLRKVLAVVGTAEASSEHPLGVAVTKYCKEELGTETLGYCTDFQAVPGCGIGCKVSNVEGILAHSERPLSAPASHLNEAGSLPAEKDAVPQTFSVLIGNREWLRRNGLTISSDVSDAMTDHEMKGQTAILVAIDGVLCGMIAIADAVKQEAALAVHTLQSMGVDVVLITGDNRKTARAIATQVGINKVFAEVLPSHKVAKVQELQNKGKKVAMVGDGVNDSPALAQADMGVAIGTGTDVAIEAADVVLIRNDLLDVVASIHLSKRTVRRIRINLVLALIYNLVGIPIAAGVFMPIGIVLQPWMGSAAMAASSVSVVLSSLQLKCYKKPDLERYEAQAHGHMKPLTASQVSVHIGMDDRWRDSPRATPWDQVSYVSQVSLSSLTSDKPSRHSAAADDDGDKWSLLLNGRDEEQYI
# Sequence of UniProt Q9NWX5 (Q9NWX5 whole entry, looked up): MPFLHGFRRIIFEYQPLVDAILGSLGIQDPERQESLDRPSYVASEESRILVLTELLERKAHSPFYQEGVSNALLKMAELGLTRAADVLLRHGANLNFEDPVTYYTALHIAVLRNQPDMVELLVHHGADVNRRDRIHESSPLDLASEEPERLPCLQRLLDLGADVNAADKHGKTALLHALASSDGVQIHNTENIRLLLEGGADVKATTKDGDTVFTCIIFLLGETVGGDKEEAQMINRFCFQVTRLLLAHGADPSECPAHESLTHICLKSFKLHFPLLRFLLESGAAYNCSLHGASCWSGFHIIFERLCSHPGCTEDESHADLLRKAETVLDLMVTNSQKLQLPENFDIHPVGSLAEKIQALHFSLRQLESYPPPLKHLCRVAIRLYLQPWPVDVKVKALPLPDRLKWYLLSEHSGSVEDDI
# Sequence of UniProt Q9UEY8 (Q9UEY8 whole entry, looked up): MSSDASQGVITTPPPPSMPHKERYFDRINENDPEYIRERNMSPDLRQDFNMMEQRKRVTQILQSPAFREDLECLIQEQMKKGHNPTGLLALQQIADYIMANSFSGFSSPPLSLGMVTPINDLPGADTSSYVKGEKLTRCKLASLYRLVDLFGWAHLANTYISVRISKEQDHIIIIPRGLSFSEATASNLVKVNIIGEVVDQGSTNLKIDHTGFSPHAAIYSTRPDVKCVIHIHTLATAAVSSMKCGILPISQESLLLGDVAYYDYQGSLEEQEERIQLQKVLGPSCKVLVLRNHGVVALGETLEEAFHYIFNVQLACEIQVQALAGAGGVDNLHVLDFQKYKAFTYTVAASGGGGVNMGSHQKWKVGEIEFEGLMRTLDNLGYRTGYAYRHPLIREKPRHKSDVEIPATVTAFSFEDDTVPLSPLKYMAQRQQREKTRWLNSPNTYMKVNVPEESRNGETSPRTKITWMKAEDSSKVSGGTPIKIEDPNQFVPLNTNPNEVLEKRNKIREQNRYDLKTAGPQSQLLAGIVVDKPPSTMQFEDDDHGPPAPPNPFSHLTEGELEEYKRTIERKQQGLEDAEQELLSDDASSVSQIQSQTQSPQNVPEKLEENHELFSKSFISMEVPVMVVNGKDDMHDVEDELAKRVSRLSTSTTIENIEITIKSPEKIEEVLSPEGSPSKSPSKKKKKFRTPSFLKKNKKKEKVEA
# Sequence of UniProt P53680 (P53680 whole entry, looked up): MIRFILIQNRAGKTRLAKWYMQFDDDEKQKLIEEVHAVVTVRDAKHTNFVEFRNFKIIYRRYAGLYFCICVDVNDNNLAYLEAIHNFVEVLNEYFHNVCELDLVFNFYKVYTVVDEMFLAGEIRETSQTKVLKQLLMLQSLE
# Sequence of UniProt Q9BTT0 (Q9BTT0 whole entry, looked up): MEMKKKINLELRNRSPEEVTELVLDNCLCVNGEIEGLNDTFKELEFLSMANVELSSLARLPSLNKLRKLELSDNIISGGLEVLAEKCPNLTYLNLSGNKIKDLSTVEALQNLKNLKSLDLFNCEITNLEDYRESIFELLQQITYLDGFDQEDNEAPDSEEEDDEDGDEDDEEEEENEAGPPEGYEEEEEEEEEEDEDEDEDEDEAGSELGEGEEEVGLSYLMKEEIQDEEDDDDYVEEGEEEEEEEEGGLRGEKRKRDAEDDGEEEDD
# Sequence of UniProt Q6QNY0 (Q6QNY0 whole entry, looked up): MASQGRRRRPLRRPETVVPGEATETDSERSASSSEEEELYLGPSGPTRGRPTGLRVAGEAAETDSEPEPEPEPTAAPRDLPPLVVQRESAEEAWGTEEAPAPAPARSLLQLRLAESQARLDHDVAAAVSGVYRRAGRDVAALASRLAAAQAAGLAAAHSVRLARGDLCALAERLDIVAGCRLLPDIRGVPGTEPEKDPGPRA
Target,log2 fold change [1],log2 fold change [2],log2 fold change [3],log2 fold change [4],log2 fold change (entinostat),log2 fold change (vorinostat),log2 fold change (citarinostat),log2 fold change (silmitasertib),log2 fold change [5],log2 fold change [6],log2 fold change (entospletinib)
ARMC8 (UniProt Q8IUR7),-0.044,0.017,-0.087,0.002,-0.031,-0.031,0.057,0.058,0.026,-0.028,-0.011
ARL3 (UniProt P36405),0.02,-0.005,-0.051,0.006,-0.024,-0.013,0.05,0,-0.001,-0.022,0.008
ATP12A isoform 2 (UniProt P54707),-0.115,0.049,0.075,0.003,-0.072,-0.035,-0.033,-0.033,-0.032,-0.037,-0.003
ACTBL2 (UniProt Q562R1),-0.205,0.038,1.54 (active),0.239,0.103,0.024,-0.585,-0.129,-0.051,-0.1,0.103
ALG5 (UniProt Q9Y673),-0.047,-0.129,-0.029,-0.031,0.02,0.052,0.051,0.075,-0.106,0.08,-0.005
BRAP (UniProt Q7Z569),0.056,-0.063,-0.113,-0.015,0.003,0.069,0.037,0.073,0.124,0.064,0.002
ATR (UniProt Q13535),-0.003,0.002,0.044,-0.089,0.017,0.057,0.039,0.035,-0.058,-0.066,-0.021
AP2S1 (UniProt P53680),-0.386 (active),0.102,-0.009,-0.039,-0.066,0.108,-0.077,0.011,-0.314 (active),-0.217,0.028
ASB6 (UniProt Q9NWX5),0.076,0.161,-0.216,-0.032,-0.12,-0.075,0.106,-0.006,0.059,0.07,-0.065
ATL2 (UniProt Q8NHH9),-0.021,-0.03,-0.165,-0.094,-0.025,0.017,-0.023,-0.004,-0.025,-0.058,0.016
ATAD1 (UniProt Q8NBU5),-0.036,-0.056,-0.015,-0.009,0.038,0.012,0.032,0.012,0.197,-0.053,0.022
ARFGAP1 (UniProt Q8N6T3),-0.036,-0.033,-0.073,-0.052,0.041,0.006,0.056,0.063,-0.092,0.035,-0.032
ACSL4 (UniProt O60488),-0.087,-0.097,-0.057,-0.023,0.081,0.029,0.044,0.149,0.003,0.017,0.009
ATP13A3 (UniProt Q9H7F0),-0.072,0.027,-0.082,0.039,0.026,-0.026,-0.033,0.048,0.02,-0.099,0.042
ANP32E (UniProt Q9BTT0),0.029,-0.043,0.014,0.063,0.016,0.01,0.116,0.083,-0.233,-0.036,0
ARL6IP6 (UniProt Q8N6S5),-0.085,-0.125,-0.073,-0.015,-0.021,-0.007,-0.058,-0.014,0.011,-0.059,-0.091
AAMP (UniProt Q13685),-0.006,-0.05,-0.005,-0.018,-0.055,0.015,-0.026,0.061,0.059,-0.013,0.063
ACSL5 isoform 3 (UniProt Q9ULC5),-0.007,-0.066,-0.042,-0.184,0.081,0.005,-0.035,0.002,-0.103,-0.052,-0.021
ACP1 (UniProt P24666),-0.079,-0.24,-0.002,-0.199,0.093,0.01,0.012,0.088,-0.074,-0.014,0.102
ACTR1B (UniProt P42025),0.075,0.027,-0.003,0.004,-0.034,0.459 (active),0.078,0.023,0.06,-0.004,0.01

Target,log2 fold change [1],log2 fold change [2],log2 fold change [3],log2 fold change [4],log2 fold change (entinostat),log2 fold change (vorinostat),log2 fold change (citarinostat),log2 fold change (silmitasertib),log2 fold change [5],log2 fold change [6],log2 fold change (entospletinib)
ABCC5 (UniProt O15440),0.016,0.088,-0.038,-0.005,-0.017,0.001,0.114,0.008,-0.082,0.12,0.028
ARPP19 (UniProt P56211),-0.049,-0.075,-0.019,0.046,0.027,-0.038,0.1,0,0.026,-0.051,-0.06
ACP1 isoform 2 (UniProt P24666),0.048,-0.018,-0.086,-0.041,0.041,0.159,0.005,-0.005,-0.149,-0.044,0.052
AFDN isoform 1 (UniProt P55196),-0.016,0.048,-0.043,-0.031,0.047,-0.033,0.079,0.002,-0.054,-0.141,-0.028
ARFRP1 (UniProt Q13795),0.167,0.108,-0.173,0.067,0.117,0.054,0.025,0.013,-0.085,0.074,0.024
BLOC1S3 (UniProt Q6QNY0),0.057,0,-0.014,-0.023,-0.06,0.039,-0.018,0.006,-0.013,-0.014,-0.079
ACADVL isoform 3 (UniProt P49748),-0.025,-0.036,-0.021,-0.032,0,-0.019,0.043,-0.015,-0.014,-0.028,0.002
ATP1A4 (UniProt Q13733),0.023,0.069,0.059,-0.03,-0.001,-0.002,0.121,0.007,0.176,-0.088,-0.065
APOB (UniProt P04114),-0.206,-0.387,-0.621 (active),-0.806 (active),0.042,-0.009,0.015,0.068,0.001,0.056,0.04
ABHD17A isoform 2 (UniProt Q96GS6),0.036,-0.119,-0.049,-0.078,-0.104,-0.04,0.036,-0.02,0.01,0.051,-0.076
B4GALNT1 (UniProt Q00973),-0.001,-0.062,-0.093,0.092,0.02,0.003,0.538 (active),0.062,-0.095,0.064,0.074
ADD1 isoform 3 (UniProt P35611),0.03,-0.016,0.034,-0.02,-0.071,0.01,0.034,-0.01,-0.06,0.01,0.007
BPHL (UniProt Q86WA6),-0.014,-0.081,0.255,-0.012,0.019,-0.04,-0.042,-0.045,-0.06,0.051,-0.01
ARHGAP1 (UniProt Q07960),-0.068,-0.048,-0.003,-0.051,0.016,0.012,0.009,0.014,-0.024,-0.093,0.011
AUP1 (UniProt Q9Y679),-0.013,-0.082,-0.236 (active),-0.107,0.061,0.135,0.067,0.019,0.064,-0.051,-0.025
ATP7B (UniProt P35670),-0.051,-0.139,-0.111,-0.15,-0.003,0.035,0.005,0.036,-0.036,-0.023,0.012
AGPAT1 (UniProt Q99943),0.013,-0.022,0.018,-0.012,-0.033,-0.03,0.088,-0.007,-0.067,-0.002,-0.037
ARL6IP4 (UniProt Q66PJ3),-0.035,0.221,0.025,0.013,-0.04,-0.011,0.04,-0.017,-0.007,-0.017,0.034
ACAP2 (UniProt Q15057),-0.016,-0.075,0.026,-0.035,0.005,0,0.029,-0.007,-0.078,0.045,-0.073
ADD3 isoform 2 (UniProt Q9UEY8),0.03,0.059,-0.009,-0.002,-0.018,-0.119,0.08,-0.002,0.019,-0.02,-0.066
